Consider twelve compounds from PubChem BioAssay (NCI).

Values joined by “and” are separate entries in the source; they are usually repeats but may differ in a detail not shown here. Equal entries are not always repeated. Compounds without any hit were thinned out: in the full panel of roughly 83,000, 20% have a hit.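 Interpretation: 100, growth as untreated; towards 0, rising growth inhibition; 0, no net growth; 0 to -100, cell death. Compounds scoring below 10 were considered active.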 Active and inactive are the calls of the source.

Some test systems named below: SR leukemia; RPMI-8226 leukemia; OVCAR-8 ovarian; OVCAR-4 ovarian; SK-OV-3 ovarian; IGROV1 ovarian; OVCAR-3 ovarian; HS 578T breast; NCI/ADR-RES ovarian; OVCAR-5 ovarian.
Test in all cases: NCI-60 one-dose screen, 48 h (100 = growth as untreated, 0 = no growth, -100 = all killed)
What all share (details): 10 µM unless noted

On to `Cc1onc(-c2c(F)cccc2Cl)c1-c1ncc(-c2ccc(Cl)cc2)o1`, for which the growth in the test on SR leukemia was 11% (inactive); with RPMI-8226 leukemia, 26.2% (inactive) and 23.4% (inactive); in the test with OVCAR-8 ovarian, 55.7% (inactive) and 35.5% (inactive); in the test with OVCAR-4 ovarian, 80.9% (inactive) and 47.9% (inactive); in the test with SK-OV-3 ovarian, 71% (inactive) and 61.4% (inactive); in the test on IGROV1 ovarian, 49.1% (inactive) and 33.3% (inactive). Further, the growth in the test with OVCAR-3 ovarian was 63.4% (inactive) and 45.9% (inactive); in the test with HS 578T breast it was 84.8% (inactive) and 57.3% (inactive); in the test with NCI/ADR-RES ovarian, 57.4% (inactive) and 27.2% (inactive).
For `CCC(C)NC(=O)c1ccccc1C` (stereo not drawn), the growth in the test on SR leukemia is 111% (inactive); with RPMI-8226 leukemia, 105% (inactive); with OVCAR-8 ovarian, 102% (inactive); in the test with OVCAR-4 ovarian, 109% (inactive); with SK-OV-3 ovarian, 97.5% (inactive); with IGROV1 ovarian, 94.1% (inactive). Besides, the figures for the growth in the test with OVCAR-3 ovarian, with HS 578T breast and with NCI/ADR-RES ovarian were 110% (inactive), 96.8% (inactive) and 92.7% (inactive), respectively.
As to `O=C1C=CC[C@H](/C=C/c2ccccc2)O1`, the growth in the test on SR leukemia is 5.19% (active); in the test on RPMI-8226 leukemia, -34.8% (active); in the test with OVCAR-8 ovarian, 21.2% (inactive) and 14.4% (inactive); with OVCAR-4 ovarian it was 36% (inactive) and 33.6% (inactive); in the test on SK-OV-3 ovarian, 132% (inactive) and 7.79% (active); in the test on IGROV1 ovarian, -35.5% (active) and 15.7% (inactive). In addition, the growth was 1.02% (active) and -41.3% (active) with OVCAR-3 ovarian; 25.4% (inactive) and 19.5% (inactive) in the test with HS 578T breast; 34% (inactive) and 28.9% (inactive) in the test on NCI/ADR-RES ovarian.
`O=[N+]([O-])c1ccc(N2CCN=N2)cc1`: the growth was 78.6% (inactive) in the test with SR leukemia; 92.7% (inactive) with RPMI-8226 leukemia; 88% (inactive) in the test with OVCAR-8 ovarian; 95.9% (inactive) in the test on OVCAR-4 ovarian; 89.6% (inactive) in the test on SK-OV-3 ovarian; 96.1% (inactive) in the test on IGROV1 ovarian. The results for the growth with OVCAR-3 ovarian, with HS 578T breast and in the test on NCI/ADR-RES ovarian were 99.8% (inactive), 101% (inactive) and 100% (inactive), respectively.
Take `Nc1nc(=S)c2[nH]cnc2[nH]1`: the growth in the test on SR leukemia was 5.87% (active) and 0.643% (active); with RPMI-8226 leukemia, 1.54% (active) and -23.5% (active); in the test on OVCAR-8 ovarian, 12% (inactive); in the test on OVCAR-4 ovarian it was 25.1% (inactive) and 44% (inactive); in the test with SK-OV-3 ovarian, 5.43% (active) and 6.69% (active); in the test on IGROV1 ovarian, 27.3% (inactive) and 36.7% (inactive). The growth in the test with OVCAR-3 ovarian is -20.3% (active) and 11.4% (inactive); in the test with HS 578T breast, 54.1% (inactive); in the test on NCI/ADR-RES ovarian it was 18.2% (inactive) and -50.1% (active).
Turning to `CC1(C)CC(=O)NC1=O`, the growth in the test on SR leukemia is 95.9% (inactive); in the test with RPMI-8226 leukemia it was 108% (inactive); with OVCAR-8 ovarian, 98.9% (inactive); with OVCAR-5 ovarian it was 94.8% (inactive); with SK-OV-3 ovarian, 104% (inactive); in the test with IGROV1 ovarian it was 110% (inactive). Besides, the growth in the test with OVCAR-3 ovarian was 103% (inactive); in the test with HS 578T breast, 112% (inactive); in the test on NCI/ADR-RES ovarian, 103% (inactive).
Take `Nc1ccccc1SC(CC(=O)c1ccccc1)c1cccc([N+](=O)[O-])c1` (stereo not drawn): the growth in the test on SR leukemia was 70.2% (inactive) and 2.4% (active); in the test on RPMI-8226 leukemia, -30.1% (active) and -4.39% (active); in the test on OVCAR-8 ovarian, 87.9% (inactive) and 92.8% (inactive); with OVCAR-5 ovarian it was 105% (inactive) and 119% (inactive); in the test with SK-OV-3 ovarian, 104% (inactive) and 109% (inactive); in the test on IGROV1 ovarian, 127% (inactive) and 96.5% (inactive). Besides, the growth in the test on OVCAR-3 ovarian is 104% (inactive) and 66.5% (inactive); with HS 578T breast it was 106% (inactive) and 110% (inactive); in the test with NCI/ADR-RES ovarian, 91.4% (inactive) and 92.9% (inactive).
Take `COc1ccc2oc3cc(NCCN(C)C)ccc3c(=O)c2c1`: the growth is 38.9% (inactive) in the test on SR leukemia; 103% (inactive) and 73.2% (inactive) in the test on RPMI-8226 leukemia; 88% (inactive) and 63.4% (inactive) in the test with OVCAR-8 ovarian; 88.2% (inactive) and 87.1% (inactive) in the test with OVCAR-5 ovarian; 92.5% (inactive) and 55% (inactive) in the test on SK-OV-3 ovarian; 90.3% (inactive) and 88.4% (inactive) with IGROV1 ovarian. Moreover, the growth in the test on OVCAR-3 ovarian was 121% (inactive) and 107% (inactive); in the test with HS 578T breast, 105% (inactive) and 83.9% (inactive); in the test with NCI/ADR-RES ovarian, 90.5% (inactive) and 69.6% (inactive).
With `Cn1c(N)c(N=O)c(=O)n(C)c1=O`, the growth with SR leukemia is 92.4% (inactive) and 91.7% (inactive); in the test on RPMI-8226 leukemia, 104% (inactive) and 116% (inactive); in the test with OVCAR-8 ovarian it was 96.8% (inactive) and 104% (inactive); with OVCAR-5 ovarian, 111% (inactive) and 104% (inactive); in the test on SK-OV-3 ovarian, 111% (inactive) and 118% (inactive); in the test with IGROV1 ovarian it was 105% (inactive). Moreover, the growth with OVCAR-3 ovarian was 109% (inactive) and 90.7% (inactive); in the test on HS 578T breast, 112% (inactive) and 94.4% (inactive); in the test on NCI/ADR-RES ovarian it was 97.6% (inactive).
For `O=C(O)COc1ccccc1F`, the growth in the test with SR leukemia was 99.5% (inactive); with RPMI-8226 leukemia, 98.4% (inactive); in the test with OVCAR-8 ovarian, 116% (inactive); in the test with OVCAR-5 ovarian, 104% (inactive); with SK-OV-3 ovarian, 119% (inactive); in the test on IGROV1 ovarian, 105% (inactive). The growth was 108% (inactive) with OVCAR-3 ovarian, 101% (inactive) with HS 578T breast and 114% (inactive) with NCI/ADR-RES ovarian.
As for `CCCCC/C(C)=N\NC(N)=S`, the growth in the test on SR leukemia is 86.9% (inactive); with RPMI-8226 leukemia, 70.9% (inactive); in the test on OVCAR-8 ovarian, 65.3% (inactive); in the test on OVCAR-4 ovarian, 67.8% (inactive); with SK-OV-3 ovarian, 98.9% (inactive); with IGROV1 ovarian, 89.7% (inactive). Besides, the values for the growth in the test on OVCAR-3 ovarian, in the test on HS 578T breast and in the test on NCI/ADR-RES ovarian were 43.4% (inactive), 87.6% (inactive) and 48.8% (inactive), respectively.
In the case of `C/C=C/C(=O)OCCCCCCCCCCCC`, the growth is 83.4% (inactive) in the test on SR leukemia; 99.9% (inactive) with RPMI-8226 leukemia; 90.5% (inactive) with OVCAR-8 ovarian; 113% (inactive) in the test on OVCAR-4 ovarian; 97.5% (inactive) with SK-OV-3 ovarian; 111% (inactive) with IGROV1 ovarian. Moreover, the growth in the test on OVCAR-3 ovarian is 106% (inactive); with HS 578T breast it was 107% (inactive); in the test with NCI/ADR-RES ovarian it was 106% (inactive).
